In all, about 33,000 sequences were measured (“E-score (-0.5 to 0.5)”: median about -0.0014, highest 2% from about 0.25 on). This excerpt belongs to a sample that is enriched for the highest values.
biological target: T1, Cad1 (UniProt P24813); assay: PBM E-score (8-mer binding enrichment) (E-score (-0.5 to 0.5)); higher = stronger / more preferred TF binding; details: protein concentration: 100 nM; construct: GST-full length
T1 sequence: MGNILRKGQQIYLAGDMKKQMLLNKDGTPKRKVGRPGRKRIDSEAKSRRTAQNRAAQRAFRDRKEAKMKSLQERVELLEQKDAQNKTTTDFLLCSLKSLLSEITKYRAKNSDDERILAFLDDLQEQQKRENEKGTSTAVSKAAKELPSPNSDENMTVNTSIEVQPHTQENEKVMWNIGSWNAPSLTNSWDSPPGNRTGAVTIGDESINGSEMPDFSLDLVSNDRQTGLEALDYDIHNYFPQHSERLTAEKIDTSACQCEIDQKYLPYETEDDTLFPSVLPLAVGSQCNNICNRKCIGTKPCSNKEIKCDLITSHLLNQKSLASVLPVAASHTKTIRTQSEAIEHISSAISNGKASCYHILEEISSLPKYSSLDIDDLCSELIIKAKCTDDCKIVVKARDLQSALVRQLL
Outline: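 E-scores (a modified Wilcoxon-Mann-Whitney statistic) were assigned by the Universal PBM Analysis Suite to every ungapped eight-base word pooled with its reverse complement. The input came from universal all-10-mer Agilent arrays made double-stranded by primer extension and probed with GST-tagged yeast transcription factors at about 100-200 nM. Fluorescent anti-GST detected bound protein, and masliner normalised the scans.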

Sequence	PBM E-score
TATTTCAA	0.309
CTCCCGCC	-0.163
CGCATAGA	0.0454
CATATCAA	0.259
ACTACCGG	-0.231
ATAAACAA	0.261
ACTCGCAT	0.101
ATTCGTTG	0.258
TCCGCTCA	-0.195
CCCTTGGA	0.00683
CCTAGCAC	-0.199
AAGCTCGA	0.263
AGTGTGGG	-0.0209
ACTGATTC	-0.0134
CCCGCGGG	0.0407
TCTGACAA	0.25
TAAAAATA	0.277
CGAATCGA	0.325
AACACGTG	0.217
ATCGCGCC	0.143
CTTCAATC	-0.066
ATAACAAT	0.0624
AGCTATTA	0.0722
GTTCGTAA	0.119

Sequence	PBM E-score
GAATCCAA	-0.0184
GCATCCCA	-0.303
ATCATAAG	0.0855
ATCACCAC	0.245
CCTTATAG	-0.219
ATTATGTC	0.181
AAGTGCTA	-0.257
CACTGGCG	-0.0107
ACGAGACC	-0.00034
ATAGCTAG	-0.106
CTATCAAG	0.0773
AAAATTCA	0.284
GACTCTAA	-0.118
ACTTACTA	0.184
ATCTCGCA	0.0847
GATCCGTA	-0.0959
GATACTGA	0.14
AGAGTTTG	0.0139
TACTAGTA	0.273
CTAGCTAA	-0.0595
ATCGCGAA	0.243
ATGATTAG	0.094
AAATCCAA	0.115
ACTGCATC	-0.00501

Sequence	PBM E-score
AATTGGTC	0.0715
CTGCTGTC	-0.0811
CGGGTGGA	-0.0447
ATTAATTG	0.313
ACTAATGA	0.128
ACAAATGT	0.0516
CCAGACAA	0.0234
GTTACATA	0.253
AATTATAC	0.172
TCGCGCGA	0.308
TAATCCCA	-0.0386
AAAATTCT	-0.00425
ATCCGTTA	0.303
CGCGTTCC	0.132
TAGCGCGA	0.211
AATGGACT	0.0697
CACGACAG	0.0344
ATTGCGCC	-0.061
GATCAAGC	-0.0801
AGTGATTA	0.287
ATAATTAG	0.285
ATATAAGA	0.22
CTTCGTAA	0.0607
AAATTATA	0.237

Sequence	PBM E-score
CCAGCTGA	0.155
CCTTGTAA	0.049
ATTATTAA	0.384
AGGCAGAG	-0.0635
TCGATCGA	0.27
CACTGGCA	-0.0733
AAATTCAC	0.0164
GAATCTGC	0.014
CATTCAGG	-0.0709
CCGGACTC	0.281
CGGGGAAA	0.0522
ACGGCGCT	-0.0736
ACTAATCG	0.356
AAAATTAG	0.269
AGTTATAA	-0.037
ACTATAGA	-0.00757
ATCGATTA	0.275
CAATTTCA	0.0182
TAATCGGA	0.152
AGGTACCC	-0.138
CCCTAATC	-0.076
CGCGCTTA	0.262
GTATGATA	0.23
CTTTGAAA	0.116

Sequence	PBM E-score
GCTGCCCC	-0.107
GGTAACAA	0.261
AATAATAG	0.077
CGCAGACA	0.122
CAGCGGGC	0.00044
ATAATACG	0.186
AGGAGACT	-0.286
AGCCCGAC	-0.149
CTATAGCA	-0.0148
AAATATAT	0.305
GATATTCC	0.0127
GTTTATCA	0.173
CGTAAGCA	0.232
CCCGCGGC	0.0319
ACGTAATA	0.311
AGTGATTC	0.11
AGTCGACG	0.296
ATTGTCAG	0.306
CAGCATAA	0.169
CCATATGA	-0.0943
GTAATCAA	0.253
CACCGATG	-0.179
CCGCGCTA	0.263
CCGAGTGC	0.089

Sequence	PBM E-score
ACTTATAA	0.279
ACTAGGAT	-0.0418
AGTCGCGG	-0.179
GGCATTGA	-0.0489
GGCCTTAC	-0.166
ACGGCGCG	0.322
CAAACTAC	-0.0121
ACTAATCT	0.135
GTTGCAGA	-0.0187
AAAATGGA	0.267
CAACTAGG	0.079
AGTAAACT	0.105
CGACGTTA	0.276
ACCCTAAG	-0.101
AAACGGAC	-0.00593
GGCGCAGA	0.00055
GCTCGCGA	0.3
AGTATACA	0.207
CGACCTAC	-0.126
ATAAGGGG	-0.0559
CCCCTAAC	-0.15
CCCCTGCA	-0.246
ATTAATCC	0.161
ACTAAGCT	0.223

Sequence	PBM E-score
AGCGCGAA	0.21
AGGAAGTC	-0.225
ACGGGATC	-0.0506
GATTTATA	0.319
CACAAGTA	-0.0393
ATTCAATG	0.114
CTTCCTAA	0.0434
ACATGACA	0.159
AAGTTGCT	0.0232
CAAGCGCA	0.262
CAGTTGGG	-0.0373
ACAGCTGG	0.0155
AGCGGATA	-0.0234
CTTGCTAC	-0.0445
ATTGTCCC	-0.0923
CAATTATG	0.105
ATTATTTC	0.2
AAACTTAT	0.256
AGCGCGCG	0.311
CATTACAG	0.0228
CGTTCTGA	-0.16
ACGTTTGA	0.0358
GCTTACGA	0.258
ATACTACC	0.0181

Sequence	PBM E-score
ACATGGCC	0.141
ATCAGTTA	0.212
GGCGCGCC	0.172
AGTCCTAC	-0.0257
CACAGGAG	0.0278
TCTAATCA	0.181
ATAAGTTC	0.197
CCGCGAAG	0.12
AACCAGTG	-0.0556
TTAATCAA	0.199
CACCGACA	-0.0582
ACTAATAT	0.302
GTGTCAAA	0.163
GAGCTAGA	-0.178
GTCGAAGA	-0.0249
ATATAGAA	0.00309
ACTTAATA	0.186
GCGCATCC	-0.0757
AAATGATT	0.261
ACGCATTG	-0.0523
ACTTCAGG	-0.041
CATAGAGC	-0.22
ACTCGTAG	-0.103
AACCCCTC	-0.319

Sequence	PBM E-score
CTTACGTC	-0.0353
CATAAACC	-0.0325
CGCATATA	-0.0685
CCAGGAAG	-0.131
ATATCATA	0.166
GGACCACA	0.137
CCGAAGCG	-0.22
GGGCAGTA	-0.0606
CAATCAAC	0.228
AACGAAAC	0.187
GACACAGC	0.0664
GCTGACAC	0.247
AAATTAAC	0.0173
CCAGGGCG	-0.18
ATAACGGA	0.155
ACTTATAT	0.202
ACATTTAA	0.253
TCACAGGA	-0.0436
TAATTATA	0.306
AACCGGTA	-0.0764
ACAATTAC	0.119
AATGCATA	0.0741
CTTAACTA	0.283
GGGGATGA	-0.094

Sequence	PBM E-score
CGCGCGGA	0.212
CTCATGAC	-0.0193
AACGAACG	0.0769
ACTCTCGG	-0.0764
AACGGGGT	-0.13
CGTCAAGC	-0.0629
CGAAAATC	0.259
AACGTAGA	0.0503
AATAAACT	0.12
CACCCGCC	0.0605
GACTTATA	0.214
GCGCGCAA	0.303
CGAGCGTA	0.0172
GCGCGCAC	0.218
AAGCGCGA	0.101
AGGTCTCG	-0.2
AATGGTGC	-0.131
AACAATAA	0.211
GCGGCCGC	0.175
GTGGGTGA	0.0388
AGCTTACC	-0.0175
AAACAATA	0.251
CCCACTCA	-0.193
AAAATATT	0.192

Sequence	PBM E-score
AAAGAACC	0.0643
CACTAGTA	0.0511
GGCCTCAC	0.0157
ATCGCGCA	0.0635
AGTATATG	0.0763
ACTAGTTG	-0.0546
CCTAGCAA	-0.0559
CAATAACA	-0.0158
AGCTCACG	-0.0493
CTATCTTA	0.0111
AGGAATTG	0.0938
AGATTACG	0.252
GGTAATCA	0.203
CGTATTAG	0.165
CTTGCGAA	0.184
GTACGTGA	0.0217
GGCTGACA	0.313
CAATCCTA	-0.015
AACACAGC	0.281
ACAGGCAA	0.0554
ACAACCAG	0.145
AATTAGTA	0.316
CCTAATCG	0.168
AATTGTAC	0.252

Sequence	PBM E-score
CAAGAACA	0.0216
ATATTAAC	0.224
GTATCTGA	0.0184
CAGAGACG	0.0945
ACATAATC	0.309
AGTGTGAC	-0.0643
AGCCGGCG	0.0742
AGTAAGGG	0.0236
CATATCGC	0.0925
GTATATAA	0.182
AATTAGGA	0.0377
CAGGGCTC	-0.158
CGGCTGTA	-0.112
CTAGTAAA	0.0669
ATCATTTC	0.136
CACTAAGC	0.0972
GATCAGCA	0.141
CGAACAAG	0.128
AATCCACG	0.048
GGCGACAC	0.0142
AGTATATA	0.285
GGCTTCAA	-0.139

Reference: the supplement of paper PMC3334620
